Read-out in assay [1]: Vascular endothelial growth factor receptor 2 (Homo sapiens) (UniProt P35968)
The assay is described as follows: BSK_4H_VEGFRII: BioMAP Diversity Plus: 4H Assay for Vascular endothelial growth factor receptor 2 (VEGFR2) Biomarker Activity (AID 2283031).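 For AC50: cell-surface VEGFR2 protein level quantified by ELISA.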 The conditions noted are these: primary human endothelial cells (HUVEC); actives raise or lower the signal. The gist of the method: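 HUVEC (human primary), 4H system; 24 h post-dose; VEGFRII by ELISA; bidirectional curve fit vs DMSO baseline; gain or loss of signal scored.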

Read-out in assay [2]: Human Leukocyte Antigen - DR isotype (HLADR), HLA-DRA (gene 3122)
The assay is described as follows: BSK_BE3C_HLADR: BioMAP Diversity Plus: BE3C Assay for Human Leukocyte Antigen - DR isotype (HLADR) Biomarker Activity (AID 2283032). The settings on record: primary human bronchial epithelial cells; actives raise or lower the signal. The essentials:
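Signal came from an ELISA for HLA-DR in human bronchial epithelial primary cells harvested 24 h after treatment; gain- and loss-of-signal fitting used DMSO controls as reference.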

Read-out in assay [3]: Vascular cell adhesion molecule 1 (VCAM1), VCAM1 (gene 7412)
In words: BSK_4H_VCAM1: BioMAP Diversity Plus: 4H Assay for Vascular cell adhesion molecule 1 (VCAM1) Biomarker Activity (AID 2283033).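 For outcome: cell-surface VCAM-1 protein measured by ELISA.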 The conditions noted are these: primary human endothelial cells (HUVEC); actives raise or lower the signal. The essentials: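 Endpoint derived from bidirectional fitting against DMSO controls of VCAM-1 ELISA signal in umbilical vein endothelial cells sampled at 24 h following treatment.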

Read-out in assay [4]: Interferon-gamma inducible Protein 10 (IP10), CXCL10 (gene 3627)
The assay is described as follows: BSK_BE3C_IP10: BioMAP Diversity Plus: BE3C Assay for Interferon-gamma inducible Protein 10 (IP10) Biomarker Activity (AID 2283034). The conditions noted are these: primary human bronchial epithelial cells; actives raise or lower the signal. The essentials:
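Using primary human bronchial epithelial cultures, the assay captures IP-10 by ELISA one day (24 h) after exposure. Parallel SRB staining of total protein flags overt cytotoxicity. Fits run bidirectionally relative to DMSO.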

Read-out in assay [5]: Monokine induced gamma interferon (MIG), CXCL9 (gene 4283)
In words: BSK_BE3C_MIG: BioMAP Diversity Plus: BE3C Assay for Monokine induced gamma interferon (MIG) Biomarker Activity (AID 2283035). The settings on record: primary human bronchial epithelial cells; actives raise or lower the signal. The essentials: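 MIG level was determined by ELISA after 24 h chemical treatment of primary human bronchial epithelial cells. Values were fitted bidirectionally with DMSO as the negative control and activity baseline.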

Read-out in assay [6]: Transforming growth factor beta 1 (TGFb1), TGFB1 (gene 7040)
The assay is described as follows: BSK_BE3C_TGFb1: BioMAP Diversity Plus: BE3C Assay for Transforming growth factor beta 1 (TGFb1) Biomarker Activity (AID 2283036;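 for outcome: TGF-b1 protein level measured by ELISA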). The conditions noted are these: primary human bronchial epithelial cells; actives raise or lower the signal. The gist of the method:
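In this human primary bronchial epithelial system, an ELISA quantified TGF-b1 one day after dosing. Endpoint changes in either direction were fitted relative to DMSO.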

Read-out in assay [7]: Plasminogen activator inhibitor-1 (PAI1), SERPINE1 (gene 5054)
The assay is described as follows: BSK_BE3C_PAI1: BioMAP Diversity Plus: BE3C Assay for Plasminogen activator inhibitor-1 (PAI1) Biomarker Activity (AID 2283037). The conditions noted are these: primary human bronchial epithelial cells; actives raise or lower the signal. The essentials: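 PAI-1 biomarker levels in treated human bronchial epithelial cells are determined by ELISA at 24 h. Both increases and decreases relative to DMSO are fitted.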

Read-out in assay [8]: urokinase plasminogen activator (uPA), PLAU (gene 5328)
In words: BSK_BE3C_uPA: BioMAP Diversity Plus: BE3C Assay for urokinase plasminogen activator (uPA) Biomarker Activity (AID 2283038).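 For outcome: uPA protein level quantified by ELISA in cell cultures; uPA read one day after compound addition.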 The settings on record: primary human bronchial epithelial cells; actives raise or lower the signal. The essentials: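 ELISA read-out of uPA in human lung primary bronchial epithelial cultures, 24 h post-dosing. Gain or loss of signal fitted bidirectionally relative to DMSO baseline; cytotoxicity checked in parallel cultures via SRB total protein stain.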

Read-out in assay [9]: Urokinase-type plasminogen activator receptor (uPAR), PLAUR (gene 5329)
In words: BSK_BE3C_uPAR: BioMAP Diversity Plus: BE3C Assay for Urokinase-type plasminogen activator receptor (uPAR) Biomarker Activity (AID 2283039).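 Note: uPAR protein level measured by ELISA on the cells; cells exposed to compound for one day before measurement.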 The conditions noted are these: primary human bronchial epithelial cells; actives raise or lower the signal. The gist of the method: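 A uPAR ELISA serves as the readout, taken 24 h after treating primary human bronchial epithelial cells. Responses in either direction are fitted against DMSO, which defines baseline activity.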

Read-out in assay [10]: Interleukin-6 (IL6), IL6 (gene 3569)
The assay is described as follows: BSK_CASM3C_IL6: BioMAP Diversity Plus: CASM3C Assay for Interleukin-6 (IL6) Biomarker Activity for (AID 2283040). The settings on record: primary human coronary artery smooth muscle cells; actives raise or lower the signal.

Read-out in assay [11]: Tissue plasminogen activator (tPA), PLAT (gene 5327)
In words: BSK_BE3C_tPA: BioMAP Diversity Plus: BE3C Assay for Tissue plasminogen activator (tPA) Biomarker Activity (AID 2283041).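 Note: tPA level quantified by ELISA one day after compound addition.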 The settings on record: primary human bronchial epithelial cells; actives raise or lower the signal. The gist of the method: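 Bidirectional curve fitting relative to DMSO defined activity, with tPA detected by ELISA in chemically treated human bronchial epithelial primary cells at 24 hours.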

Read-out in assay [12]: Interleukin-8 (IL8), CXCL8 (gene 3576)
The assay is described as follows: BSK_CASM3C_IL8: BioMAP Diversity Plus: CASM3C Assay for Interleukin-8 (IL8) Biomarker Activity (AID 2283042).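 Note: IL-8 protein level quantified by ELISA.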 The conditions noted are these: primary human coronary artery smooth muscle cells; actives raise or lower the signal.

Read-out in assay [13]: Human Leukocyte Antigen - DR isotype (HLADR), HLA-DRA (gene 3122)
In words: BSK_CASM3C_HLADR: BioMAP Diversity Plus: CASM3C Assay for Human Leukocyte Antigen - DR isotype (HLADR) Biomarker Activity (AID 2283043).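 Note: cell-surface HLA-DR protein level quantified by ELISA.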 The settings on record: primary human coronary artery smooth muscle cells; actives raise or lower the signal.

Read-out in assay [14]: Macrophage colony-stimulating factor (MCSF), CSF1 (gene 1435)
In words: BSK_CASM3C_MCSF: BioMAP Diversity Plus: CASM3C Assay for Macrophage colony-stimulating factor (MCSF) Biomarker Activity (AID 2283044).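 Note: M-CSF protein amount quantified by ELISA after 24 h exposure.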 The settings on record: primary human coronary artery smooth muscle cells; actives raise or lower the signal.

Read-out in assay [15]: Low-density lipoprotein receptor (LDLR), LDLR (gene 3949)
In words: BSK_CASM3C_LDLR: BioMAP Diversity Plus: CASM3C Assay for Low-density lipoprotein receptor (LDLR) Biomarker Activity (AID 2283045).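 Note: LDLR protein level on the cell surface quantified by ELISA.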 The settings on record: primary human coronary artery smooth muscle cells; actives raise or lower the signal.

Read-out in assay [16]: Monocyte Chemoattractant Protein-1 (MCP1), CCL2 (gene 6347)
In words: BSK_CASM3C_MCP1: BioMAP Diversity Plus: CASM3C Assay for Monocyte Chemoattractant Protein-1 (MCP1) Biomarker Activity (AID 2283046).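 Note: MCP-1 level quantified by ELISA 24 h after dosing.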 The conditions noted are these: primary human coronary artery smooth muscle cells; actives raise or lower the signal.

Assay [17] can be described thus: BSK_CASM3C_Proliferation: Cell Proliferation Assessment in the BioMAP Diversity Plus: CASM3C Assay (AID 2283047).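 Note: sulforhodamine B total protein stain as relative cell number at 560 nm; sub-confluent cells exposed 48 h before staining; fitted both ways against DMSO so gain or loss of cell number.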 The conditions noted are these: primary human coronary artery smooth muscle cells.
Read-out in assay [18]: Monokine induced gamma interferon (MIG), CXCL9 (gene 4283)
The assay is described as follows: BSK_CASM3C_MIG: BioMAP Diversity Plus: CASM3C Assay for Monokine induced gamma interferon (MIG) Biomarker Activity (AID 2283048).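 Note: MIG protein level measured by ELISA.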 The settings on record: primary human coronary artery smooth muscle cells; actives raise or lower the signal.

Read-out in assay [19]: serum amyloid A (SAA), SAA1 (gene 6288)
The assay is described as follows: BSK_CASM3C_SAA: BioMAP Diversity Plus: CASM3C Assay for serum amyloid A (SAA) Biomarker Activity (AID 2283049).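 Note: SAA protein level quantified by ELISA.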 The settings on record: primary human coronary artery smooth muscle cells; actives raise or lower the signal.

Assay [20] can be described thus: BSK_CASM3C_SRB: Viability Assessment in the BioMAP Diversity Plus: CASM3C Assay (AID 2283050).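 Note: cells exposed to compound for 24 h.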 The settings on record: primary human coronary artery smooth muscle cells.

Activity calls are given as the source filed them. Rule for the calls: active = hit-call score of the fitted dose curve at least 0.9, where 1 is the maximum; inactive = score below 0.9.

With `CC(C)(C)c1ccccc1OP(=O)(Oc1ccccc1)Oc1ccccc1`, the outcome in assay [1], in [4], in [5], in assay [6], in assay [7] and in assay [8] was inactive. Moreover, the outcome in assay [9], in assay [10], in assay [11], in assay [12], in [13] and in assay [14] was inactive. In addition, the outcome in [16], in [18] and in assay [19] was inactive. Besides, the half-maximal activity concentration (AC50) was 2.85 µM (active) in [2]; 20 µM (active) in [3]; 4.61 µM (active) in assay [15]; 20 µM (active) in [17]; 5.23 µM (active) in assay [20].

Consider `CCOP(=S)(NC(C)C)Oc1ccccc1C(=O)OC(C)C` (stereo not given), for which the result in assay [1], in assay [2], in [3], in [4], in assay [5] and in [6] was inactive. Also, the result in [7], in assay [8], in [9], in assay [10], in assay [11] and in assay [12] was inactive. For the same compound, the outcome in assay [13], in assay [14], in assay [15], in assay [16], in [17] and in assay [18] was inactive. The outcome in assay [19] and in assay [20] was inactive.

With `CC(Cc1ccc(OCC(=O)O)cc1)NCC(O)c1csc(C(F)(F)F)n1` (stereo not given), the outcome in assay [1], in assay [2], in [3], in [4], in assay [5] and in assay [6] was inactive. Also, the outcome in assay [7], in assay [8], in assay [9], in assay [10], in assay [11] and in assay [12] was inactive. Besides, the result in assay [13], in [14], in [15], in [16], in assay [17] and in assay [18] was inactive. Also, the result in [19] and in assay [20] was inactive.

On to `CCCCOCCOP(=O)(OCCOCCCC)OCCOCCCC`, for which the result in assay [1], in assay [2], in [3], in assay [4], in assay [5] and in assay [6] was inactive. The result in [7], in assay [8], in [9], in [11], in assay [12] and in assay [13] was inactive. The outcome in assay [14], in [15], in [16], in assay [17], in assay [18] and in assay [19] was inactive. Further, the result in [20] was inactive. The AC50 in assay [10] was 8.79 µM (active).

Regarding `ClC(Cl)(Cl)c1ccccc1`, the result in assay [1], in [2], in assay [3], in [4], in assay [5] and in [6] was inactive. Further, the result in [7], in [8], in [9], in assay [10], in assay [11] and in assay [12] was inactive. Moreover, the outcome in assay [13], in assay [14], in assay [15], in [16], in [17] and in [18] was inactive. For the same compound, the result in assay [19] and in assay [20] was inactive.

For the compound `CC(C)Nc1ccc(Nc2ccccc2)cc1`, the concentration at half-maximal activity (AC50) was 8.12 µM (active) in assay [1]; 9.07 µM (active) in [2]; 10.1 µM (active) in [3]; 6.69 µM (active) in [4]; 20 µM (active) in assay [5]; 20 µM (active) in assay [6]. Also, the AC50 is 20 µM (active) in assay [8]; 33.4 µM (active) in [10]; 34.1 µM (active) in assay [12]; 20 µM (active) in assay [13]; 20 µM (active) in [14]; 31.8 µM (active) in assay [15]. For the same compound, the AC50 in assay [16] is 32.9 µM (active); in [17], 20 µM (active); in assay [18], 28.2 µM (active); in assay [19], 32.8 µM (active); in assay [20] it was 26.3 µM (active). Also, the outcome in [7], in assay [9] and in assay [11] was inactive.

Usually AC50 stands for the midpoint of the concentration-response curve, whichever way the signal moves.
